Screening results from PubChem BioAssay.
WRN helicase inh-1 = blocks human WRN helicase; Q14191; WRN helicase unwinding, fluorescent forked duplex, kinetic; Potency, µM (titrated, usually from 114 µM), hits mostly inhibitors; 360,000 tested, 0.46% active; AID 651768; further: nearly all actives have a fitted effect of over 55% in size
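Screening of the MLSMR collection measured strand separation of a quenched forked DNA duplex (100 nM) by 20 nM WRN with 2 mM ATP, all final. Compounds were preincubated with enzyme 15 min at room temperature.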
TCR act = T cell receptor activation; Potency, µM (series often up to 9.22 µM), hits mostly activators; 330,000 tested, under 10 active; primary human leukocytes, anti-CD3, IL-2 HTRF, 48 h
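Using a-CD3 beads without co-stimulation, primary human leukocytes were exposed to compounds for 48 hr. An HTRF IL-2 kit measured the cytokine, with europium-to-d2 energy transfer producing emission at 665nm upon 320nm excitation.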
VDR inhibitor = blocks the human vitamin D receptor. P11473. AID 504847. Potency, µM, most hits filed as inhibitors. 400,000 tested, 0.93% active. VDR-SRC2-3 peptide fluorescence polarization, 2 h
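Fluorescence polarization assay of small-molecule disruption of VDR binding to coregulator peptide SRC2-3. Compounds and controls pin-transferred, then read after 2 h incubation at ambient room temperature.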
FEN1 inh = human FEN1 inhibition; P39748; Recombinant FEN1 flap cleavage, fluorescence, 15 min; Potency, µM (doses to about 114 µM), usual class: inhibitors; 390,000 tested, 0.35% active; further: nearly all actives have a fitted effect of over 65% in size
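Steps: FEN1 (10 nM) dispensed; compound added by pin tool; 15 min at room temperature; substrate added to 50 nM final; reads at 0 min and 15 min; data normalized and fitted (four-parameter Hill).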
PI5P4Ka inh = blocks human PI5P4K alpha kinase activity | AID 652105 | 330,000 tested, 1.2% active | P48426 | max response, % | PI5P4Kalpha enzyme, ADP-Glo luminescence, 60 min; active compounds read low; active means max response of -50% or lower; inconclusive means between -30% and -50%; inactive means -30% or higher; further: value at the top dose of about 77 µM
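Human PI5P4Kalpha with substrate in 0.038 M HEPES pH 7.4, 0.28 mM EGTA, 0.1% CHAPS, 5% DMSO; reaction started with 5 microM ATP (final), 60 min at room temperature. ADP formed read by ADP-Glo luminescence.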
PLK1 PBD block = blocks phosphopeptide binding to human PLK1 polo-box domain; P53350; Plk1 PBD binding of FITC phosphopeptide, fluorescence polarization; Potency, µM, usual class: inhibitors; 360,000 tested, 2.8% active; further: series mostly up to about 57 µM; nearly all actives have a fitted effect of over 65% in size
Target sequence (P53350 whole entry, looked up, the tested form may be a part): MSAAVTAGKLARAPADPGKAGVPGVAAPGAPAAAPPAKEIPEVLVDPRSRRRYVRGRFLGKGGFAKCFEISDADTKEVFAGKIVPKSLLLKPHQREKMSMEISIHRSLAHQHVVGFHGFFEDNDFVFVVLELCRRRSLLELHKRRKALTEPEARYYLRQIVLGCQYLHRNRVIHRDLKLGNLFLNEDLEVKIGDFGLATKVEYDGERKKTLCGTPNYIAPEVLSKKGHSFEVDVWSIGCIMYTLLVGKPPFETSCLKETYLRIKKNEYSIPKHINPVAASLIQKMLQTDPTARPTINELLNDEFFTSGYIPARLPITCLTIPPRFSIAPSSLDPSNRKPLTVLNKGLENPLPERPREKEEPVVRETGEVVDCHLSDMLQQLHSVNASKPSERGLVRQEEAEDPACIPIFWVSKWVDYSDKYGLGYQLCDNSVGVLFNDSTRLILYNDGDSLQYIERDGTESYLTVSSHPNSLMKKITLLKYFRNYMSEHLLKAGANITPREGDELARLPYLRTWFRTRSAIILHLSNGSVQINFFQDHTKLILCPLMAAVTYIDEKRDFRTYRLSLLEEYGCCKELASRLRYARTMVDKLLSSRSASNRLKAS
WRN helicase inh-2 = WRN helicase inhibition, cherry-pick retest; shares compounds with WRN helicase inh-1; WRN helicase DNA unwinding, fluorescence kinetic; Potency, µM (top dose mostly 57.1 µM), usual class: inhibitors; 610 tested, 63% active; AID 720497; further: nearly all actives have a fitted effect of over 65% in size
TO DNA binding = binds DNA, flagged in WRN inhibitor counterscreen; AID 720499; thiazole orange DNA binding displacement, fluorescence; shares compounds with WRN helicase inh-1; 610 tested, 10% active; Potency, µM (series often up to 57.1 µM), hits mostly inhibitors;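 further: drop in dye fluorescence marks compound binding to DNA; nearly all actives have a fitted effect of over 60% in size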
BLM counter = counter-screen for WRN helicase inhibitors: human BLM helicase inhibition; 610 tested, 60% active; Recombinant BLM helicase DNA unwinding, red fluorescence; Potency, µM (highest dose often 57.1 µM), usual class: inhibitors; shares compounds with WRN helicase inh-1; further: nearly all actives have a fitted effect of over 60% in size
ADP-Glo counter = interferes with ADP-Glo detection without enzyme present; Potency, µM (titrated, usually from 76.9 µM), hits mostly inhibitors; shares compounds with PI5P4Ka inh; ADP-Glo detection counter-screen, luciferase luminescence, no enzyme; 1,100 tested, under 10 active
TbPYK inh = confirmation of Trypanosoma brucei pyruvate kinase inhibitors | shares compounds with PLK1 PBD block | recombinant TbPYK, Kinase-Glo ATP luminescence | Potency, µM (titrated, usually from 76.9 µM), hits mostly inhibitors | 890 tested, 67% active; further: nearly all actives have a fitted effect of over 70% in size
TbPYK ADP-Glo = orthogonal confirmation of Trypanosoma brucei pyruvate kinase inhibitors | shares compounds with PLK1 PBD block | recombinant TbPYK, ADP-Glo luminescence, 60 min | Potency, µM (series often up to 76.9 µM), hits mostly inhibitors | 890 tested, 62% active | AID 720584; further: nearly all actives have a fitted effect of over 75% in size
Each line names hits and unclear results; the compound was inactive in the other large screens (follow-up assays come after a bar, where shown). Compounds with a hit are over-represented: about 3.7% of the library has one in this group of screens. Unless noted, the call rests on the fitted dose curve; in most records, active means well fitted curve in the direction sought with a large enough effect; inconclusive means small, poorly fitted or top-dose-only effect, or another doubt; inactive means no such curve, though single readings can be large; an effect the other way counts as inactive or inconclusive.

O=[N+]([O-])c1cc(S(=O)(=O)c2ccc(O)c([N+](=O)[O-])c2)ccc1O	WRN helicase inh-1 inconclusive, FEN1 inh inconclusive, PI5P4Ka inh -64.2 | WRN helicase inh-2 19.2µM | TO DNA binding inactive | BLM counter inconclusive
Cc1ccc(/C=C2\C(=O)NC(=S)N(c3ccccc3F)C2=O)s1	WRN helicase inh-1 50.1µM, VDR inhibitor inconclusive, FEN1 inh inconclusive, PI5P4Ka inh -110.5, PLK1 PBD block 1.19µM | TbPYK inh 7.94µM | TbPYK ADP-Glo 11.2µM
COc1ccc(C(c2nnnn2-c2ccc3c(c2)OCCO3)N2CCC(n3c(=O)[nH]c4ccccc43)CC2)cc1 (centres undefined)	none (no result: TCR act, VDR inhibitor, FEN1 inh) | ADP-Glo counter inactive
COC(=O)C1=C(c2ccc(F)cc2F)C[C@@H]2CC[C@H]1N2C(=O)NC1CCCCC1	none
O=C1NC(=O)N(c2ccc3c(c2)OCO3)C(=O)/C1=C\c1ccc(-c2ccccc2C(=O)O)o1	WRN helicase inh-1 56.2µM, VDR inhibitor inconclusive, FEN1 inh inconclusive, PI5P4Ka inh -51.8, PLK1 PBD block 2.99µM | TbPYK inh 12.6µM | TbPYK ADP-Glo inconclusive
Cn1cccc1/C=C1\C(=O)NC(=O)N(Cc2ccccc2Cl)C1=O	WRN helicase inh-1 39.8µM, FEN1 inh inconclusive, PI5P4Ka inh -68.8, PLK1 PBD block inconclusive | WRN helicase inh-2 inconclusive | TO DNA binding inactive | BLM counter 17.1µM
CCC(CC)c1nnc(NC(=O)CC(C)c2ccccc2)s1 (centres undefined)	PLK1 PBD block inconclusive
Cc1ccc(N2C(=O)NC(=O)/C(=C\c3ccsc3)C2=O)cc1C	none (no result: WRN helicase inh-1, VDR inhibitor, FEN1 inh, PI5P4Ka inh, PLK1 PBD block)
COc1ccc(C=C2C(=O)N(C)C(=O)N(C)C2=O)cc1COc1ccc(NC(C)=O)cc1	none
CCC1(c2ccccc2)C(=O)NC(=O)N(C(=O)c2ccccc2)C1=O (centres undefined)	none (no result: WRN helicase inh-1, TCR act, FEN1 inh, PI5P4Ka inh, PLK1 PBD block)
COC(=O)C1=C(c2ccc(F)cc2F)C[C@@H]2CC[C@H]1N2C(=O)NC1Cc2ccccc2C1	PI5P4Ka inh -84.4 | ADP-Glo counter inactive
CCOC(=O)Nc1ccc(NCc2ccc(F)cc2)nc1N	VDR inhibitor 6.31µM, FEN1 inh inconclusive, PI5P4Ka inh -50.2, PLK1 PBD block 7.52µM | ADP-Glo counter inactive | TbPYK inh 4.47µM | TbPYK ADP-Glo 11.2µM
Cc1ccc(/C=C2\C(=O)NC(=S)N(c3ccc(F)cc3)C2=O)s1	WRN helicase inh-1 50.1µM, VDR inhibitor 35.5µM, PI5P4Ka inh -82.5, PLK1 PBD block 1.34µM | TbPYK inh 12.6µM | TbPYK ADP-Glo inconclusive
C[C@@]12C=CC(=O)C=C1CCC1C2CC[C@]2(C)C(=O)CCC12 (some centres undefined)	none (no result: WRN helicase inh-1, TCR act, FEN1 inh, PI5P4Ka inh, PLK1 PBD block)
C=CCN1C(=O)/C(=C/c2cccs2)C(=O)NC1=S	WRN helicase inh-1 0.474µM, VDR inhibitor inconclusive, PI5P4Ka inh -85.7, PLK1 PBD block 5.32µM | WRN helicase inh-2 inactive | TO DNA binding inactive | BLM counter inconclusive | TbPYK inh 22.4µM | TbPYK ADP-Glo 35.5µM
